Results on 9 compounds are retold here after PubChem BioAssay (NCATS).

Several values for one entry are separate records, joined by “and”; a condition that tells them apart may be missing. Equal values may be shown once. A number with no mark means an inactive call. Inconclusive results are not listed. Activity calls are given as the source filed them. Unless noted, calls follow the shape of the dose curve; as a rule, active = well fitted curve in the direction sought with a large enough effect; inconclusive = small, poorly fitted or top-dose-only effect, or another doubt; inactive = no such curve, though single readings can be large; an effect the other way counts as inactive or inconclusive.

In assay [1] the target is Guanine nucleotide-binding protein G(i) subunit alpha-1 (Homo sapiens) (UniProt P63096). The assay can be described thus: qHTS Assay for Inhibitors of RGS12 GoLoco Motif Activity (Green Fluorophore) (AID 879).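 Also: 0% = labeled peptide with Gαi1 and full inhibition = labeled peptide alone without protein; negative values mean loss of peptide binding seen as reduced polarization.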 The method, boiled down:
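Fluorescence polarization assay: 50 nM Gαi1 with 10 nM FITC-labeled RGS12 GoLoco peptide in 10 mM Tris pH 7.5, 150 mM NaCl, 0.1 mM GDP, 0.05% NP40, 10 min at room temperature with compound.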
On the technique in general: qHTS replaces the single test concentration by a dilution series.

Assay [2] has as its target Cytochrome P450 2C9 (Homo sapiens) (UniProt P11712). The assay can be described thus: qHTS Assay for Inhibitors and Substrates of Cytochrome P450 2C9 (AID 883). Also: nearly all actives have a fitted effect of over 60% in size. Also: potency is read from the fitted curve at half-maximal effect. In short, it runs like this: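 CYP2C9 deoxyluciferin hydroxylation, 37C, 60 min with NADPH regeneration; 10nM enzyme, 100uM Luciferin-H (KM). Glo detection reagent stopped reaction; luminescence normalized to sulphaphenazole (57uM) full inhibition.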

Assay [3] deals with Cytochrome P450 3A4 (Homo sapiens) (UniProt P08684). As to the kind of experiment: qHTS Assay for Inhibitors and Substrates of Cytochrome P450 3A4 (AID 884). Also: % is scaled to controls: 0 for no effect and ±100 for the full control effect; nearly all actives have a fitted effect of over 50% in size. In short, it runs like this:
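20 nM human CYP3A4 with 25 uM Luciferin-PPXE (at KM) in 200 mM KPO4, preincubated 10 min with compound; NADPH regeneration started a 60 min RT reaction. Luciferin detected by luminescence, normalized to 57 uM ketoconazole as full inhibition.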

Assay [4] addresses Cytochrome P450 2D6 (Homo sapiens) (UniProt P10635). As to the kind of experiment: qHTS Assay for Inhibitors and Substrates of Cytochrome P450 2D6 (AID 891). Also: nearly all actives have a fitted effect of over 60% in size. Also: potency is read from the fitted curve at half-maximal effect. The method, boiled down:
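Human CYP2D6 (5 nM) with 30 uM Luciferin-ME EGE (at Km) in 100 mM KPO4, compound preincubated 10 min, then NADPH regeneration system for 60 min at room temperature. Luciferin read by luminescence; normalized to 1.43 uM quinidine.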

In assay [5] the target is Cytochrome P450 2C19 (Homo sapiens) (UniProt P33261). The assay can be described thus: qHTS Assay for Inhibitors and Substrates of Cytochrome P450 2C19 (AID 899). Also: nearly all actives have a fitted effect of over 60% in size. Also: potency is read from the fitted curve at half-maximal effect. In short, it runs like this: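 In 50mM KPO4, the reaction held 5nM enzyme and KM-level (10uM) Luciferin-H EGE; it ran 60 min at 37C after NADPH regeneration and a 10 min compound preincubation. Luminescence values were scaled to 57uM ketoconazole as complete inhibition.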
Chain of Cytochrome P450 2C19 (Homo sapiens) (P33261 whole entry, looked up): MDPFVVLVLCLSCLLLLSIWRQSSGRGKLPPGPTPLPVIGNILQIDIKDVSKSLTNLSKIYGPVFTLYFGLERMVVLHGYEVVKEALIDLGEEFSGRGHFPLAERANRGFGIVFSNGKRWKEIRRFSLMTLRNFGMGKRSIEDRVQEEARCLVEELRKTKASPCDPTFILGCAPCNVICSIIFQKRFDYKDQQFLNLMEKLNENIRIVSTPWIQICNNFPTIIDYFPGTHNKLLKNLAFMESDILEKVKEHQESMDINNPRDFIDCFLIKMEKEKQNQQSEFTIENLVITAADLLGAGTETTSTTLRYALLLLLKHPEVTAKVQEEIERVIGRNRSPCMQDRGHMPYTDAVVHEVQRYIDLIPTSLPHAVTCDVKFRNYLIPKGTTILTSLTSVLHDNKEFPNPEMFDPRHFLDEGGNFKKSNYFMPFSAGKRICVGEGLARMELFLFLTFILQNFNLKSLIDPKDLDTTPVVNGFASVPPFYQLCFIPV

Assay [6] in a line: qHTS Assay for Identification of Small Molecule Agonists for Thrombopoietin (TPO) Signaling Pathway (AID 917). Also: % is scaled to controls: 0 for no effect and ±100 for the full control effect. The method, boiled down: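 Murine Ba/F3 cells stably expressing human TPO receptor and a Glycoprotein IIb promoter–luciferase reporter were IL-3-starved overnight, then treated with compounds plus TPO (26 pM final, its EC50) for 24 hrs at 37 C; luminescence was read.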

Assay [7] concerns the target Muscarinic acetylcholine receptor M1 (Rattus norvegicus) (UniProt P08482). The assay can be described thus: qHTS Assay for Antagonists of Acetylcholine Muscarinic M1 Receptor: Kinetic Measurement of Intracellular Calcium Response (AID 943).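 Also: Fluo-4 calcium signal as peak divided by basal fluorescence over 4 min; nearly all actives have a fitted effect of over 75% in size.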 In short, it runs like this:
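Intracellular calcium flux, recorded with Fluo-4 in a kinetic plate reader, served as signal; the response to carbachol at EC80 (100 nM final) was taken as maximal over minimal fluorescence after a 10 min compound pre-incubation in rat M1-CHO cells.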

The target is the same in assay [8]. The assay can be described thus: qHTS Assay for Antagonists of Acetylcholine Muscarinic M1 Receptor: Measurement of IP-One Response (AID 944). Also: nearly all actives have a fitted effect of over 75% in size. The method, boiled down:
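Steps: plate transfected CHO-M1 cells overnight; add test compound, 10 min; add carbachol (200 nM, EC80) in stimulation buffer with LiCl; incubate 30 min; add labelled IP1 tracer and anti-IP1 antibody in lysis buffer; read HTRF after 10 min.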

Assay [9] addresses Pyruvate kinase (Leishmania mexicana) (UniProt Q27686). The assay can be described thus: qHTS Validation Assay for Inhibitors of Leishmania Mexicana Pyruvate Kinase (AID 945).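 Also: 0% = DMSO only neutral control wells.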 In short, it runs like this: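 Mutant LmPYK (E451W), 0.2 nM, plus 0.5 mM PEP and 0.1 mM ADP in 50 mM imidazole pH 7.2 containing 0.01% Tween 20 and 0.05% BSA. Incubated 1 h at room temperature; luminescence via PKLight, normalized to DMSO.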

Assay [10] is described as follows: Confirmation and Secondary Assay for Modulators of Hemoglobin Beta Chain Splicing at IVS2 654 locus (AID 910).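 Also: per-well total GFP intensity by laser scanning cytometry after 2-day treatment; % of control where 0% means no effect.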 The method, boiled down: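 HeLa cells stably carrying EGFP interrupted by mutant beta-globin IVS2-654 intron (CMV-driven) were treated with compound for 2 days at 37C; corrected splicing was scored as total peak GFP intensity per well (488 nm excitation, 500-520 nm emission).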

A short description of assay [11]: Confirmation and Secondary Assay for Modulators of Hemoglobin Beta Chain Splicing at IVS2 705 locus (AID 930).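 Also: HeLa cells stably expressing the EGFP-705 splicing reporter; GFP fluorescence per well restored by corrected splicing of the IVS2-705 intron in EGFP; % of control where 0% means no effect.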 The method, boiled down: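 Stable HeLa line with EGFP disrupted by mutant beta-globin intron 2 (705). Overnight attachment, then 2 days of compound at 37C, 5% CO2. Signal: peak GFP intensity summed over objects 5-250 µm.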
A short description of assay [12]: Cellular Toxicity (caspase-3) Hek293 (AID 664).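 Also: cells exposed to compound for 16 h at 37 °C before readout.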 Particulars: HEK293 caspase-3 activation; caspase-3 activation: at 92.2 µM (top of the series), DMSO = 0%, 100 µM tamoxifen = 100%. In short, it runs like this:
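Activation of caspase-3/7 is measured as increased luminescence from cleaved peptide-aminoluciferin substrate in HEK293 cells treated 16 hours at 37 °C. AC50 values come from Hill-equation fits of concentration-response data.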

The nature of assay [13]: Cellular Toxicity (caspase-3) N2a (AID 665).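 Also: compound exposure lasted 16 h at 37 °C before readout.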 Particulars: Potency: caspase-3 activation. The method, boiled down:
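Plated mouse neuroblastoma N2a cells received titrated compounds for 16 h in complete medium. Caspase activity was then detected with a peptide-aminoluciferin luminescent reagent.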

A short description of assay [14]: Cellular Toxicity (caspase-3) NIH 3T3 (AID 666).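 Also: caspase signal read after 16 h compound exposure; 0% = DMSO basal and 100% = 100 µM tamoxifen stimulation.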 The method, boiled down:
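Concentration-response qHTS in NIH 3T3 mouse fibroblasts scores caspase-3/7 activation as rising luminescence after 16 hr compound exposure. Signals are scaled between DMSO-only and 100 uM tamoxifen.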

Assay [15] can be described thus: Cellular Toxicity (caspase-3) Renal Proximal Tubule (AID 667).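 Also: cells exposed to compound for 16 hours at 37 °C before detection; 0% = DMSO basal and 100% = 10 µM staurosporine.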 Particulars: Potency: caspase-3 activation. The method, boiled down: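 Primary rat proximal tubule cells, 1000/well, 5 h plating at 37 °C, then compound 16 h at 37 °C. Caspase-Glo 3/7 reagent, 1 h RT, luminescence. Normalized to DMSO (basal) and 10 uM staurosporine (100%); Hill-fit AC50.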
Assay [16] is described as follows: qHTS Assay for Identification of Small Molecule Antagonists for NFkB Signaling Pathway (AID 895; active = well fitted inhibition curve with a large enough effect in the signal ratio, with a control signal flat, not every such curve was filed as active; the % refers to the signal ratio; also: % is scaled to controls: 0 for no effect and ±100 for the full control effect). The method, boiled down:
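NFkB-bla ME-180 cervical carcinoma cells with beta-lactamase reporter under NFkB response element; compounds added, then TNF alpha at 10 pM final (EC50), 5 h at 37 C. LiveBLAzer substrate 2 h, room temperature; emission 460/530 nm at 405 nm excitation.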

Assay [17] has as its target Cytochrome P450 3A4 (Homo sapiens) (UniProt P08684). The assay can be described thus: qHTS Assay for Activators of Cytochrome P450 3A4 (AID 885). Also: nearly all actives have a fitted effect of over 65% in size. In short, it runs like this:
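20nM CYP3A4 + 25uM Luciferin-PPXE (=KM), 200mM KPO4; cpd 10 min RT; NADPH regen, 60 min RT; stop w/ detection buffer, 20 min; luminescence. Normalized to 57 uM ketoconazole.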

A short description of assay [18]: qHTS Assay for Identification of Small Molecule Agonists for Hypoxia Response Element Signaling Pathway (AID 914; active = well fitted activation curve with a large enough effect in the signal ratio, with a control signal flat, not every such curve was filed as active; the % refers to the signal ratio; also: % of control where 0% means no effect). Particulars: ME-180 HRE-bla reporter, beta-lactamase ratio, CoCl2, 17 h; stronger effect = higher value. The method, boiled down: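 Reporter activity (beta-lactamase, CCF4 460nm/530nm ratio) in HRE-bla ME-180 cells is recorded after 17 h compound exposure with EC50 CoCl2 at 37 degrees Celsius. AC50 values come from titration data.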

Assay [19] in a line: qHTS Assay for Identification of Small Molecule Agonists for NFkB Signaling Pathway (AID 928; calls by dose curve). Particulars: NFkB beta-lactamase reporter cells, blue/green ratio. In short, it runs like this: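 ME-180 NFkB-bla cells carry a beta-lactamase reporter under an NFkB response element. Compound plus 10 pM TNF alpha (final) was applied for 5 hrs at 37 C. After 2 hrs with LiveBLAzer substrate, 460/530 nm emission was read at 405 nm excitation.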

Chain of Cytochrome P450 2D6 (Homo sapiens) (P10635 whole entry, looked up): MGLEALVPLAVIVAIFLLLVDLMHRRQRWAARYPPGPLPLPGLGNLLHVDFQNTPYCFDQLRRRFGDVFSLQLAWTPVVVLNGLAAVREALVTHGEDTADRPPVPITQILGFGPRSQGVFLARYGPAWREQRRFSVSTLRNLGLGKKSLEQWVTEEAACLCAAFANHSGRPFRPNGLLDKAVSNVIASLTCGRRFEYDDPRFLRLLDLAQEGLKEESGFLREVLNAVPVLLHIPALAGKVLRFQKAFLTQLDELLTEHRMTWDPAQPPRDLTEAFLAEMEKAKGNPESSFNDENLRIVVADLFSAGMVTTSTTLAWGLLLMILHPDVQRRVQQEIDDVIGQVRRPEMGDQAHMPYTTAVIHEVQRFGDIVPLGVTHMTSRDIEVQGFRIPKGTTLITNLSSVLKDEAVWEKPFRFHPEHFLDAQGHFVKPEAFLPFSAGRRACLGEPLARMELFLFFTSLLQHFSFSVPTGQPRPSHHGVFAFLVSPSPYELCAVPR
Chain of Pyruvate kinase (Leishmania mexicana) (Q27686 2-499 E452W): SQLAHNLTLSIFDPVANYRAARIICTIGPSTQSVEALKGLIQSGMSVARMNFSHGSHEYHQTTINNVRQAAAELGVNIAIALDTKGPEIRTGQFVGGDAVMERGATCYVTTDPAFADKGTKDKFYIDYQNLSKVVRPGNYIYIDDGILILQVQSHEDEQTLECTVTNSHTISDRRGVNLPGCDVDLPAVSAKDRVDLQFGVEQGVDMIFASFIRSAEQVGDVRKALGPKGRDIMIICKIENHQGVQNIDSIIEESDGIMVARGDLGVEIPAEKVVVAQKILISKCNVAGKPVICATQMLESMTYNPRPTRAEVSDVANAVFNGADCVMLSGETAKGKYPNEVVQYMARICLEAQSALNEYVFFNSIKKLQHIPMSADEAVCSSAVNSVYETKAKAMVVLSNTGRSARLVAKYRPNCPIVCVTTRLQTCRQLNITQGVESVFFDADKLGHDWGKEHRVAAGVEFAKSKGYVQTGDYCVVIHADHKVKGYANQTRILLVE
Chain of Cytochrome P450 2C9 (Homo sapiens) (P11712 whole entry, looked up): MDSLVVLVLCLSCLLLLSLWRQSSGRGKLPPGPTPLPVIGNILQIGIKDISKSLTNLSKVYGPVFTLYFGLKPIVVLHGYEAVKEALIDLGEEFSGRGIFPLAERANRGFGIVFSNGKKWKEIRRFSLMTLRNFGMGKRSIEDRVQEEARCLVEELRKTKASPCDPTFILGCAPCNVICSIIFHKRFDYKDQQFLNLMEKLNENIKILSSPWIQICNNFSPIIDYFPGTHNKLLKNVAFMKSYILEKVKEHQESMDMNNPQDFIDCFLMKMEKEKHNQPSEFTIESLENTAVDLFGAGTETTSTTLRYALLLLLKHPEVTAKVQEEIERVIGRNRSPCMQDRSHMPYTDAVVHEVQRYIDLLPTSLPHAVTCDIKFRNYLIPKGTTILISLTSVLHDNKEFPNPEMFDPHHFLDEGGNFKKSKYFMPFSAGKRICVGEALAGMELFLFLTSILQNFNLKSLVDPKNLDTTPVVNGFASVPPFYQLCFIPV
Chain of Muscarinic acetylcholine receptor M1 (Rattus norvegicus) (P08482 whole entry, looked up): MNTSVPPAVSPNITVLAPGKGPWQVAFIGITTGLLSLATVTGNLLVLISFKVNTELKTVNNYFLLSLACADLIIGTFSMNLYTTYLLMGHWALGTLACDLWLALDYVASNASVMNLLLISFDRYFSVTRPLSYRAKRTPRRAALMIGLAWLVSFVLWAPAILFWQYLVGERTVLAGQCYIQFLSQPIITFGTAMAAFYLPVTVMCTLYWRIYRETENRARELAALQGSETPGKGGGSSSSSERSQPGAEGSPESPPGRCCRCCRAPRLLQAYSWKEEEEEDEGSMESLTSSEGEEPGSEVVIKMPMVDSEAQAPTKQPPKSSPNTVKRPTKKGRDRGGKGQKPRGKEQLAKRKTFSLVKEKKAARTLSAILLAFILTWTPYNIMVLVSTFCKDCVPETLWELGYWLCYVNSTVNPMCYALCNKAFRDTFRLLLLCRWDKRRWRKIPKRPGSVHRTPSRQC
Chain of Cytochrome P450 3A4 (Homo sapiens) (P08684 whole entry, looked up): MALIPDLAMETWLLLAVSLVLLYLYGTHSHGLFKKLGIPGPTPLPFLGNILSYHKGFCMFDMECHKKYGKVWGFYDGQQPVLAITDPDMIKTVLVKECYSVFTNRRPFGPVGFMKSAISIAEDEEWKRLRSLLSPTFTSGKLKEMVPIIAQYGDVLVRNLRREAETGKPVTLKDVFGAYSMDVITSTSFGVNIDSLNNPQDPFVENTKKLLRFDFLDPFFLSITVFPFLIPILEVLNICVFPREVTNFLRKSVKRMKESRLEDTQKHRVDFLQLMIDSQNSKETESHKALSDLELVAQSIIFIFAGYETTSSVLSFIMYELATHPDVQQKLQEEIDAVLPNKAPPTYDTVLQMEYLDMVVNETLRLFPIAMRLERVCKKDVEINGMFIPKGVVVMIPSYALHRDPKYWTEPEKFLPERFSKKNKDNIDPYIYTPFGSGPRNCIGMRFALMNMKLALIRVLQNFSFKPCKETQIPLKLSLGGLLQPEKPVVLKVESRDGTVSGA
Chain of Guanine nucleotide-binding protein G(i) subunit alpha-1 (Homo sapiens) (P63096 whole entry, looked up): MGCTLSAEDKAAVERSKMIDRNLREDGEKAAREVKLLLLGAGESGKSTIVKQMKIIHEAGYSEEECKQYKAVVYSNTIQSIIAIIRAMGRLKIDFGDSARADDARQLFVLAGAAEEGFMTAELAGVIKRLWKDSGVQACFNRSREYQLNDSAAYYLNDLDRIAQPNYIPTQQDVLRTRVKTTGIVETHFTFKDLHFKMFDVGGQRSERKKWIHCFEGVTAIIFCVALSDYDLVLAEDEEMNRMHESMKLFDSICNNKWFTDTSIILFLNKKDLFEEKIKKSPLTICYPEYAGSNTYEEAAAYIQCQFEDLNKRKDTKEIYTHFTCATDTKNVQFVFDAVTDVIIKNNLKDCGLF

For the compound `CCN(CC)C(=O)c1ccc(O)c(OC)c1`, the result in [1], in [7] and in [8] was inactive. Also, the Potency result in assay [2], in assay [3], in assay [4], in assay [5], in assay [6] and in [9] was “inactive” throughout.
Regarding `C[N+](C)(C)CCCCCC[N+](C)(C)C`, the call in [1], in [10], in [11], in assay [7] and in [8] was inactive. The Potency entry in [2], in [3], in assay [6] and in assay [9] was “inactive” throughout.
Take `CC(=O)c1ccc(S(=O)(=O)NC(=O)NC2CCCCC2)cc1`: the Potency entry in assay [12], in [13], in assay [15], in assay [2], in [3] and in assay [4] was “inactive” in each case. Besides, the Potency result in assay [16], in [5], in assay [6] and in [9] was “inactive” throughout. Also, the compound was classed as inactive in assay [14], in assay [1] and in [7].
Regarding `CCN1CCC[C@H]1CNC(=O)c1cc(S(N)(=O)=O)ccc1OC`, the compound was classed as inactive in [1]. In addition, the Potency entry in [3], in [5], in assay [6] and in assay [9] was “inactive” throughout.
Regarding `O=c1c(O)c(-c2ccc(O)cc2)oc2cc(O)cc(O)c12`, the Potency entry in assay [12], in assay [13] and in [15] was “inactive” in each case. In addition, the outcome in assay [14] and in assay [17] was inactive. The Potency in assay [2] and in assay [4] was 15.8 µM (active) in each case.
In the case of `COc1ccccc1N1CCN(CCCNc2cc(=O)n(C)c(=O)n2C)CC1`, the call in assay [1], in [10] and in assay [11] was inactive. Besides, the Potency entry in assay [3], in [6] and in assay [9] was “inactive” throughout. In addition, the Potency in assay [5] is 7.94 µM (active).
In the case of `O=C1NCC2(CCN(CCc3ccccc3)CC2)O1`, the compound was classed as inactive in assay [1], in assay [10] and in assay [11]. Further, the Potency result in assay [3], in assay [6] and in assay [9] was “inactive” each time.
With `CCn1cc(C(=O)O)c(=O)c2ccc(C)nc21`, the Potency result in assay [12], in assay [13] and in assay [15] was “inactive” each time. The compound was called inactive in assay [14], in assay [10] and in assay [11].
With `CCCNC(=O)NS(=O)(=O)c1ccc(Cl)cc1`, the Potency result in assay [12], in assay [13], in assay [15], in assay [2], in [3] and in assay [4] was “inactive” each time. Further, the Potency entry in [5], in assay [6] and in [9] was “inactive” each time. Also, the outcome in assay [14], in assay [1], in assay [17], in assay [10] and in assay [11] was inactive. Besides, the activation in assay [18] was -1.93% and -16.9% and -21.4%. For the same compound, the Potency in assay [19] was 0.447 µM (active).
